Compound activity deposited in PubChem BioAssay by The Scripps Research Institute Molecular Screening Center.
Only some compounds are listed: those with a hit (about 3.4% of all), similar ones and a draw of the others.
MITF inh – MITF inhibitors, primary screen, biochemical, AlphaScreen, human; AlphaScreen MITF homodimerization, bead proximity signal; Microphthalmia-associated transcription factor (Homo sapiens), O75030; 0.91% of 650,000 active; inhibition, % at 2.6 µM; in the data active = inhibition above about 50%;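 note: 0% = vehicle wells with protein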
FBW7 act – FBW7 E3 ligase activators, primary screen, biochemical, AlphaScreen, human; normalized activity (activation), % at 26.1 µM; AlphaScreen FBW7–phospho-cyclin E peptide binding, activator screen; F-box/WD repeat-containing protein 7 (Homo sapiens), Q969H0; 0.13% of 650,000 active; AID 1259310, 2017; in the data active = normalized activity above about 1.9%;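 note: purified mutant Fbw7 with reduced substrate affinity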
GPR151 activ – activators of human GPR151, primary screen, cell-based, PathHunter beta-arrestin, luminescence. G-protein coupled receptor 151 (Homo sapiens), Q8TDV0. PathHunter beta-arrestin GPR151 cells. activation, % at 11.2 µM. 1% of 650,000 active. AID 1508602, 2020; in the data active = activation above about 4.9%;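 note: 0% = median of compound wells and 100% = cells with positive control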
TEAD-YAP inh – TEAD-YAP interaction inhibition, primary screen, TEAD-YAP interaction inhibitor project, luminescence, HEK-TIYL cells. TEAD-Gal4/YAP UAS-luciferase luminescence. inhibition, % at 9.12 µM. 1.4% of 640,000 active. AID 1259422, 2018; in the data active = inhibition above about 32%;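 note: 0% = median of test compound wells and 100% = reference inhibitor wells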
GPR151 confirm – GPR151 activators, triplicate retest, confirmation, cell-based, PathHunter beta-arrestin, luminescence. AID 1508609, 2020. 6,700 tested, under 10 active. shares compounds with GPR151 activ. GPR151 PathHunter beta-arrestin cells, 90 min; % of EA-reagent control over plate median. activation, % at 11.2 µM;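 active = mean percent activation across replicates above the confirmation screen cutoff of 4.91%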
GPR119 counter – GPR119 activators in beta-arrestin cells, counter-screen for GPR151 activator project, cell-based, PathHunter beta-arrestin, luminescence, triplicate; shares compounds with GPR151 activ; 90 min; 0 = compound-well median, 100 = enzyme-acceptor control; activation, % at 11.2 µM; 0.3% of 6,700 active; AID 1508611, 2020;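 active = mean percent activation in the counterscreen above 29.09%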;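 note: counterscreen on off-target GPR119 to flag nonselective hits from the GPR151 activator screen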
Target sequence (Q8TDV5 whole entry, looked up): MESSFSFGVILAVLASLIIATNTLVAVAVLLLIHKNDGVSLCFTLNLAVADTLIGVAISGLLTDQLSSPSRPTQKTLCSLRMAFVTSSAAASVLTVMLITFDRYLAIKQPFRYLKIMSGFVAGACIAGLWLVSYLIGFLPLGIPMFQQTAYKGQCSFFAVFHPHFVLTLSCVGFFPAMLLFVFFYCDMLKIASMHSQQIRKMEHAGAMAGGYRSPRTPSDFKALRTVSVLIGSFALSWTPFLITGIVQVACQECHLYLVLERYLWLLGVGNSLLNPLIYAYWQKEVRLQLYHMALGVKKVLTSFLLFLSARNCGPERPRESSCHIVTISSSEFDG
Numbers without * were called inactive; nt = no result shown.

SMILES | MITF inh | FBW7 act | GPR151 activ | TEAD-YAP inh | GPR151 confirm | GPR119 counter
COc1cc([N+](=O)[O-])ccc1NC(=S)N1CCN(c2ccc(C(C)=O)cc2)CC1 | -6 | 0 | 7.3* | 0 | 0 | -7
CCCCOC(=O)C1=C(C)NC(=O)NC1c1ccc(Cl)cc1 (configuration not stated) | 1 | 0 | 2 | 7 | nt | nt
OCCCOc1ccc2c(c1)C(=NO)c1cc(OCCCO)ccc1-2 | 19 | 1 | -1 | -51 | nt | nt
COC(=O)C1=C(C(=O)OC)SC2(S1)C(C(=O)OC)=C(C(=O)OC)SC1=C2c2cc(C)c(C)cc2NC1(C)C | 19 | -2 | 5.8* | 4 | 1 | 12
CCCCC(=O)Nc1nnc(-c2c(C)cc(C)cc2C)s1 | -7 | 0 | 2 | 2 | nt | nt
CCN(CC)Cc1c(C(=O)N/N=C/c2cccc(Cl)c2)nnn1-c1nonc1N | -5 | 1 | 1 | -9 | nt | nt
NC(=O)CC(c1ccccc1)c1ccc2c(c1)OCO2 (configuration not stated) | 0 | 0 | 6.4* | 12 | 0 | 6
CCCC(=O)ON1C(=O)c2cccc3cccc(c23)C1=O | 20 | 0 | 5.5* | -3 | 0 | 14
CCCOc1ccc(NC(=O)C2CC(=O)N(CC)C(=Nc3ccc(C)c(C)c3)S2)cc1 (configuration not stated) | 8 | 0 | 7.3* | -3 | 3 | 13
CCO/C(C)=C/c1oc2ccc(-c3ccccc3)cc2[n+]1CCCS(=O)(=O)O | 6 | 0 | 5.6* | 6 | 0 | -5
O=C1CN(c2ccc(Cl)cc2)S(=O)(=O)c2ccccc2N1 | 2 | 0 | 5.6* | -6 | 1 | -3
Cc1ccsc1CN1CCC2(CC1)CC2C(=O)N(C)Cc1cscn1 (configuration not stated) | -1 | 0 | 5.2* | 1 | 0 | -1
Cc1ccsc1C(=O)OC/C(O)=C(\C#N)c1nc2ccccc2[nH]1 | 14 | 0 | -2 | -1 | nt | nt
COc1ccc(OC(C)C(=O)Nc2cc(Cl)ccc2C)cc1 (configuration not stated) | 6 | 1 | 9.3* | 15 | -1 | -4
COc1cc(Nc2nc(Nc3ccc(NC(C)=O)cc3)c3ncn(C4CCCCC4)c3n2)cc(OC)c1OC | 5 | 0 | 1 | -7 | nt | nt
O=C(NCc1n[nH]c(=S)n1-c1cccc(C(F)(F)F)c1)c1ccc(S(=O)(=O)N2CCCCC2)cc1 | 8 | 0 | 5.4* | 8 | 1 | 16
COC(=O)C1=C(O)/C(=C\c2ccc(F)cc2)N=C1C | -6 | 0 | 8.6* | 6 | 1 | -7
CC(=O)N/C(=C\c1ccccc1)C(=O)NCc1ccccc1Cl | 2 | 1 | 0 | -1 | nt | nt
O=C(Nc1cccc(C(F)(F)F)c1)C1CCN(c2nnnn2-c2ccccc2)CC1 | -9 | 0 | 1 | 0 | nt | nt
COc1cc(Nc2nc(Nc3ccncc3)nc3c2ncn3C2CCCCC2)cc(OC)c1OC | 3 | 0 | 6.1* | 5 | 0 | 0
CCOc1cc(/C=C(\C#N)C(=O)c2ccccc2)ccc1OCCn1c([N+](=O)[O-])cnc1C | 5 | 0 | 8.9* | -8 | -1 | 0
Cc1cc2c(NCc3ccco3)ncnc2s1 | 12 | 0 | 1 | 18 | nt | nt
Cc1c([N+](=O)[O-])cc(C(=O)Nc2cccc(C(F)(F)F)c2)cc1[N+](=O)[O-] | 13 | 0 | -1 | 13 | nt | nt
Cc1ccc2c(c1)SC(C)C(=O)N2Cc1ccccn1 (configuration not stated) | 11 | 0 | 1 | 2 | nt | nt
CN1CCC(N(C(=O)CCC(=O)O)C2CC2)CC1 | -3 | 0 | 8.8* | 4 | -1 | -8
SMILES | MITF inh | FBW7 act | GPR151 activ | TEAD-YAP inh | GPR151 confirm | GPR119 counter
CC(=O)c1sc2nc(CSc3nc(C)cs3)[nH]c(=O)c2c1C | -4 | 0 | -1 | 6 | nt | nt
c1ccc(Nc2cc(Nc3ccc(N4CCOCC4)cc3)ncn2)cc1 | 24 | 0 | 1 | -16 | nt | nt
COc1ccc(-c2noc(C(C)Oc3ccccc3)n2)cc1 (configuration not stated) | -11 | 0 | 0 | -9 | nt | nt
O=C(N/N=C\c1ccc([N+](=O)[O-])o1)c1cccc(Br)c1 | 0 | 0 | 0 | -1 | nt | nt
Cn1c(Nc2ncc(C(=O)NCCOc3ccccc3)s2)nc2ccccc21 | 1 | 0 | 0 | 7 | nt | nt
CC(C)c1c(-c2ccccc2)[n+](=O)c2c(n1[O-])CCCCC2 | -6 | 0 | 5.2* | 0 | -1 | 3
CCN(CC)C(=O)C1CCCN(c2nc(Nc3cc(OC)c(OC)c(OC)c3)c3ncn(CCN4CCCC4=O)c3n2)C1 (configuration not stated) | 9 | 0 | -1 | 7 | nt | nt
Cc1ccc(CNC(=O)CCCCCn2c(SCC(=O)c3ccccc3)nc3ccsc3c2=O)cc1 | 12 | 0 | -1 | 8 | nt | nt
COc1ccc(Cl)cc1N1C(=O)C2CC(C)=C(C)CC2C1=O (configuration not stated) | -5 | 0 | 6.8* | 15 | 0 | -6
Cc1oc2ccc(Cl)cc2[n+]1CCCS(=O)(=O)O | 8 | 1 | -1 | 9 | nt | nt
O=C1OC(c2ccc(F)cc2)=N/C1=C\c1ccc(-c2ccc(I)cc2)o1 | -1 | 0 | 6.0* | -1 | 0 | -1
COc1cccc(CNC(=O)C2CCCc3sc(NC(=O)c4ccccc4)nc32)c1 (configuration not stated) | 9 | 0 | 5.2* | -4 | 0 | 5
COc1cccc(/C=N/NC(=O)CNc2cccc(Cl)c2)c1O | 12 | 0 | 7.2* | 17 | -1 | -13
Cc1nnc(SCC(=O)N2CCCC2)n(N)c1=O | 13 | 1 | 5.5* | 5 | 0 | 12
COc1ccc2c(CNCc3ccc(F)cc3)c(C(=O)O)n(Cc3ccc(C)cc3)c2c1 | 1 | 0 | 7.8* | 6 | 0 | 2
